A short description of assay [1]: rapamycin-like changes in RPL19A-GFP expression – cell-based, S. cerevisiae, multiplex flow cytometry, primary screen (AID 1862; in the data active = percent of DMSO control GFP below about 86%;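 also: lower values mimic rapamycin by blocking the RPL19A rise seen in DMSO cells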). Conditions: S. cerevisiae RPL19A-GFP strain, flow cytometry fluorescence, 3 h; at 10 µM; stronger effect = lower value.
Assay [2] in a line: TOR pathway GLN3 branch reporter MEP2-GFP changes – S. cerevisiae, multiplex flow cytometry, primary screen (AID 1867;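 active = GFP response, as percent of the DMSO control, above the screen-wide mean plus 3 SD, about 139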;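 also: median GFP channel fluorescence of barcode-gated MEP2-GFP cells measured by flow cytometry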). Conditions: S. cerevisiae MEP2-GFP strain, 3 h, at 10 µM, stronger effect = higher value, 100% means same as DMSO wells.
A short description of assay [3]: TOR pathway RTG branch CIT2 reporter changes – S. cerevisiae, GFP fusion, multiplex flow cytometry, primary screen (AID 1870).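 Also: barcoded CIT2-GFP strain pooled with four other GFP strains with rapamycin as positive control; median GFP fluorescence per well over plate mean of DMSO wells so 100% = DMSO.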 Conditions: S. cerevisiae CIT2-GFP expression, 3 h, at 10 µM, stronger effect = higher value.
Assay [4] in a line: TOR pathway LAP4-GFP level changes – S. cerevisiae, multiplex flow cytometry, primary screen (AID 1873;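 active = GFP signal, as percent of the solvent control, above the screen mean plus 3 SD, about 149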). Conditions: S. cerevisiae LAP4-GFP expression, 3 h, at 10 µM, stronger effect = higher value.
The nature of assay [5]: yeast AGP1-GFP level changes, GLN3 branch – cell-based, multiplex flow cytometry, S. cerevisiae, primary screen (AID 1887;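 active = GFP signal above the screen-wide mean plus 3 SD, that is over about 124.5% of the solvent control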;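 also: AGP1-GFP fusion strain of S. cerevisiae within a five-strain barcoded multiplex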). Conditions: 3 h, at 10 µM, stronger effect = higher value.
Assay [6] in a line: reduced mouse 2C T cell binding to pMHC/ICAM-1 vesicles – MLPCN validation set, flow cytometry, LFA-1/ICAM-1 modulator project, pilot screen (AID 2523;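 active = response below a set limit, under 55% cells CD8-positive and vesicle-bound, and CD8 cells' 90th-percentile brightness under 279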;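 as to vesicle binding response: mean PE anti-B7-1 fluorescence of CD8+ cells relative to row control; 100% = QL9-loaded vesicles with DMSO vehicle in the same plate row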). Conditions: 2C mouse CD8+ T cells, at 7 µM, stronger effect = lower value; double positive events: measured here: CD8+/vesicle+ event percentage.
Assay [7] concerns the target Integrin beta-1 (Homo sapiens) + Integrin alpha-4 (Homo sapiens) (UniProt P13612+P05556). Put plainly: alpha4beta1 integrin LIBS antibody binding reduction – U937 cells, HUTS-21 mAb, flow cytometry, validation set, VLA-4 allosteric modulator project, pilot screen (AID 2674;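 active = inhibition above 50%, about 3 SD of the validation set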;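 also: antibody binding induced by the VLA-4 ligand LDV present at three times its Kd; 0% = LDV ligand with antibody and no compound and 100% = antibody without LDV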). Conditions: HUTS-21 LIBS mAb binding, at 6.7 µM, stronger effect = higher value, binding induced by LDV ligand.

The nature of assay [8]: calorie-restriction mimetic ROS inhibitors, yeast – validation compound set, pilot screen (AID 2706;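 active = superoxide response below 65% of plate, a cut near 3 SD across the whole screen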;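 also: yeast exposed to compound for one week at 30 degrees C before staining; 100% = mean of all compound wells on the same plate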). Conditions: S. cerevisiae aging, superoxide DHE fluorescence; at 10 µM; stronger effect = lower value.
Assay [9] concerns the target Beta-adrenergic receptor kinase 1 (Homo sapiens) (UniProt P25098). Put plainly: GRK2 binders displacing RNA aptamer, biochemical, validation, human GRK2, bead flow cytometry (AID 488806;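 active = aptamer binding inhibition above 30%, about 3 SD of noise from non-fluorescent compounds; inactive = inhibition at or below 30%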). Conditions: bead-bound GRK2, FAM-aptamer displacement, at 10 µM, stronger effect = higher value.
Assay [10] deals with Beta-2 adrenergic receptor (Homo sapiens) (UniProt P07550). Kind of assay: agonist-induced loss of surface beta2AR – cell-based, FAP fluorogen, flow cytometry, validation set, pilot screen (AID 504459;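 active = percent response above 42, roughly 3 SD of non-fluorescent test compounds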;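 also: agonist-driven loss of surface beta2AR via internalization measured by FAP dye flow cytometry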). Conditions: Am2.2-beta2AR cells, at 10 µM, stronger effect = higher value.
Assay [11] deals with AP-2 complex subunit beta (Homo sapiens) (UniProt P63010). Put plainly: beta-arrestin/AP2 interaction blockers – biochemical, validation set, GST-AP2 beads, flow cytometry, pilot screen (AID 504541;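 active = inhibition above 54%, about 3 SD of non-fluorescent compounds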;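 also: AP2 carries R879A mutation and is captured from E. coli lysate; bead-bound FITC arrestin peptide fluorescence measuring arrestin peptide binding to AP2; 0% = DMSO wells and 100% = excess unlabeled arrestin peptide control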). Conditions: FITC arrestin peptide, at 10 µM, stronger effect = higher value, AP2 beta2 appendage fragment, R879A mutant.
Assay [12] in a line: cytosolic pH regulators acting via V-ATPase – S. cerevisiae, pHLuorin, HTS validation (AID 504600; in the data active = response above about 15%;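 also: plate controls were DMSO for no effect and reference compound for full effect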). Conditions: V-ATPase proton transport, at 10 µM, stronger effect = higher value.
For assay [13], the system named is anti-desmoglein-3 scFv antibody binding to human DSG3. Kind of assay: blockers of pathogenic pemphigus antibody–desmoglein-3 binding – biochemical, validation compound set, bead-based, flow cytometry, pilot screen (AID 588368;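 active = binding below the plate cutoff, the plate median minus 3 SD, with a reading above zero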;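 also: signal is the median channel fluorescence of bead-bound GFP antibody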). Conditions: Protein G beads, DSG3-Fc, scFv-GFP binding, at 10 µM, stronger effect = lower value.
The nature of assay [14]: Nile Red efflux blockade in pump-expressing yeast – validation compound set, multiplex, phenotypic, pilot screen (AID 588506;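 active = efflux inhibition above 0.42, the validation set average plus 4 SD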;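 also: Nile Red retained in cells so higher fluorescence means more efflux inhibition; 0 = negative control wells and 1 = enniatin B 25 µM full block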). Conditions: S. cerevisiae pump-expressing triplex, Nile Red efflux flow cytometry; at 10 µM; stronger effect = higher value; the pumps come from Candida albicans.
Assay [15] concerns the target ATP-binding cassette sub-family B member 6 (Homo sapiens) (UniProt Q9NP58). Kind of assay: blockers of ABCB6-driven porphyrin uptake – K562-ABCB6 cells, flow cytometry, validation set, pilot screen (AID 588550;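 active = inhibition above the screen-wide mean plus 3 SD, about 51%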;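 also: 0% = DMSO wells and 100% = benzethonium chloride 70 µM positive control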). Conditions: K562-ABCB6 porphyrin accumulation, 1 h, at 10 µM, stronger effect = higher value.
The nature of assay [16]: AML differentiation inducers, ER-HoxA9 marrow cells – cell-based, GFP/MAC1 double positive, flow cytometry, validation set, primary screen (AID 588685;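 active = differentiation response of at least 50%, scaled between solvent and reference control, from cells with both markers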;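 also: compound exposure lasts four days before antibody staining and flow analysis; 0% = DMSO wells and 100% = 5 µM fulvestrant positive control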). Conditions: stronger effect = higher value, normalized: vehicle 0, fulvestrant 100.

Records with an inconclusive call do not appear. The source made the active and inactive calls.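 The calls were made as follows, unless noted: active = percent response above a set limit, the screen-wide mean plus 3 SD (cut at about 130% in these data); inactive = the rest.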

Chain of Integrin beta-1 (Homo sapiens) + Integrin alpha-4 (Homo sapiens) (P05556 whole entry, looked up): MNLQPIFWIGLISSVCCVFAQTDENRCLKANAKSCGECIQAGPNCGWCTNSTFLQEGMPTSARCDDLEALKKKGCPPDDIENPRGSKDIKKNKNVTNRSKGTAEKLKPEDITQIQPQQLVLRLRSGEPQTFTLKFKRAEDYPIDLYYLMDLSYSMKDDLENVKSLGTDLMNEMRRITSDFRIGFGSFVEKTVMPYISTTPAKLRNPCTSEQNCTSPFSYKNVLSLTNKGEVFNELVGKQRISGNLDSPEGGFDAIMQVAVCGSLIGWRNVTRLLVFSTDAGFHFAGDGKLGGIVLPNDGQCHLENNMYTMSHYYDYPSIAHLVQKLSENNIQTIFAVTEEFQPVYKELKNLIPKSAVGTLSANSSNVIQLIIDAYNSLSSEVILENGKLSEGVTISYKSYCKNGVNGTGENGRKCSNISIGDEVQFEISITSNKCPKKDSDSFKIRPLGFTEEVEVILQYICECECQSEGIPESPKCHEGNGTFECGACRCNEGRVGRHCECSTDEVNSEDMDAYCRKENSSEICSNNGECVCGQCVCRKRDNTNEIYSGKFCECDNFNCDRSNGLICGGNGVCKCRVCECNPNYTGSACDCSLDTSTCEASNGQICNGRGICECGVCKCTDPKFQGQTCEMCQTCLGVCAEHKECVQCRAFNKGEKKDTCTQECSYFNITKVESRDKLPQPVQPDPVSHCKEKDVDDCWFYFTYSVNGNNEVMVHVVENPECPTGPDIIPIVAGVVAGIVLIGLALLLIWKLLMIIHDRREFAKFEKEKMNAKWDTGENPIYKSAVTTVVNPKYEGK
Chain of Integrin beta-1 (Homo sapiens) + Integrin alpha-4 (Homo sapiens) (P13612 whole entry, looked up): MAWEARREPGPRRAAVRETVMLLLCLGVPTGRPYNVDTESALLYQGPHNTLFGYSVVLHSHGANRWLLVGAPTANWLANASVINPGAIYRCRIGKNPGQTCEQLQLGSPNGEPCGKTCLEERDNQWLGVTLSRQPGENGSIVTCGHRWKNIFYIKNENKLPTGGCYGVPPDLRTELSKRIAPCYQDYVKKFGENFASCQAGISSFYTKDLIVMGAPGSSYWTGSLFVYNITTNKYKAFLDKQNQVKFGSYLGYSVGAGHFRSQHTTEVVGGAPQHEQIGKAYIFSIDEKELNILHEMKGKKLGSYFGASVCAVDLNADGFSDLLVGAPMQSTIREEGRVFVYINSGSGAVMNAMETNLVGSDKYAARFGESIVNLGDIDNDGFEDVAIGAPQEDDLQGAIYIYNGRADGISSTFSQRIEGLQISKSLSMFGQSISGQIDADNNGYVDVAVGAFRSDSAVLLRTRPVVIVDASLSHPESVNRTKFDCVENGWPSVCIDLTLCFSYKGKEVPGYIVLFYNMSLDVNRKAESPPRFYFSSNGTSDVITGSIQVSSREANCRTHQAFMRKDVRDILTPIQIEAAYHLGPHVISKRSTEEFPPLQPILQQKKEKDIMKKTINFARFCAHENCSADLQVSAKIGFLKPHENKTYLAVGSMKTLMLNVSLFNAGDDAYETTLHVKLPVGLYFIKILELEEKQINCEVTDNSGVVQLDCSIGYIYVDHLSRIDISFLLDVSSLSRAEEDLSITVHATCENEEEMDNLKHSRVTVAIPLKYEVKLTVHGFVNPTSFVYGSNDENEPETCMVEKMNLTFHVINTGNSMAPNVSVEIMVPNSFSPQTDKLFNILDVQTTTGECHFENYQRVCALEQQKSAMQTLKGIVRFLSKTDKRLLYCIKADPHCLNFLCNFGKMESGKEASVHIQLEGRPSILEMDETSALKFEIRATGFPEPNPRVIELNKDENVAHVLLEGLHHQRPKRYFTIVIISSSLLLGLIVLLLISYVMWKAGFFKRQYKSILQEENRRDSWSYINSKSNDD
Chain of ATP-binding cassette sub-family B member 6 (Homo sapiens) (Q9NP58 whole entry, looked up): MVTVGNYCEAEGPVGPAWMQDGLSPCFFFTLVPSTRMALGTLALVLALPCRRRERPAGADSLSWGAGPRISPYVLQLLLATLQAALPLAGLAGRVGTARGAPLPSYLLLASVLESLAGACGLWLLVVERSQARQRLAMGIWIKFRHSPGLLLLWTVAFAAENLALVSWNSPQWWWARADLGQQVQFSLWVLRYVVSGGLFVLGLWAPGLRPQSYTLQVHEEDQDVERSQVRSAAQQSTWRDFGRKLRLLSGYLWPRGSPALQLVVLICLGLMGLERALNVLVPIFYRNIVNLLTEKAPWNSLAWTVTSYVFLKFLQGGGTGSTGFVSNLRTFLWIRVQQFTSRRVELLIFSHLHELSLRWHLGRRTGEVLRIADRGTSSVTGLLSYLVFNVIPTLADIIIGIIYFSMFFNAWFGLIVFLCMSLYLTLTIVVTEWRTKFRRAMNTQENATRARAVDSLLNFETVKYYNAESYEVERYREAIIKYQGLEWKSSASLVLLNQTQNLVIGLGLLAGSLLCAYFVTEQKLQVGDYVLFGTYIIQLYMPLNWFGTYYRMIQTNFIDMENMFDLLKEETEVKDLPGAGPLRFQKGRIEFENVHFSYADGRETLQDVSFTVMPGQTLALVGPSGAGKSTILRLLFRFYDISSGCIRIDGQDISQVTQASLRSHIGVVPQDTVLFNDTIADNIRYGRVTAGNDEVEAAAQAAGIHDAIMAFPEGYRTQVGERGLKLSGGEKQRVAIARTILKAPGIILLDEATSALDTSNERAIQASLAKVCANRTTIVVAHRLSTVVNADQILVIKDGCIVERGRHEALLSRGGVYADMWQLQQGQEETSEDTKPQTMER
Chain of Beta-2 adrenergic receptor (Homo sapiens) (P07550 whole entry, looked up): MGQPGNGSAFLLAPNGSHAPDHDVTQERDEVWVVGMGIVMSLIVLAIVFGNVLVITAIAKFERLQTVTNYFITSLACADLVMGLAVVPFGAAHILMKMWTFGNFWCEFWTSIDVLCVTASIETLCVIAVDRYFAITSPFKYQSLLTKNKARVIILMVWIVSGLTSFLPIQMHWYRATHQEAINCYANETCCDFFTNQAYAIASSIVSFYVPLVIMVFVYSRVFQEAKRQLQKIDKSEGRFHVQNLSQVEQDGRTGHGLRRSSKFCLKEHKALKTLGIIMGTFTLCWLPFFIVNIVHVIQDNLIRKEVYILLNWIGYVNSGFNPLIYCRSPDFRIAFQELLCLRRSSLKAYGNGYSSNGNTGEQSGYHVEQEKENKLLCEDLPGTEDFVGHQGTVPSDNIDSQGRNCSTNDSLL
Chain of AP-2 complex subunit beta (Homo sapiens) (P63010 whole entry, looked up, the tested form may be a part, one chain of several): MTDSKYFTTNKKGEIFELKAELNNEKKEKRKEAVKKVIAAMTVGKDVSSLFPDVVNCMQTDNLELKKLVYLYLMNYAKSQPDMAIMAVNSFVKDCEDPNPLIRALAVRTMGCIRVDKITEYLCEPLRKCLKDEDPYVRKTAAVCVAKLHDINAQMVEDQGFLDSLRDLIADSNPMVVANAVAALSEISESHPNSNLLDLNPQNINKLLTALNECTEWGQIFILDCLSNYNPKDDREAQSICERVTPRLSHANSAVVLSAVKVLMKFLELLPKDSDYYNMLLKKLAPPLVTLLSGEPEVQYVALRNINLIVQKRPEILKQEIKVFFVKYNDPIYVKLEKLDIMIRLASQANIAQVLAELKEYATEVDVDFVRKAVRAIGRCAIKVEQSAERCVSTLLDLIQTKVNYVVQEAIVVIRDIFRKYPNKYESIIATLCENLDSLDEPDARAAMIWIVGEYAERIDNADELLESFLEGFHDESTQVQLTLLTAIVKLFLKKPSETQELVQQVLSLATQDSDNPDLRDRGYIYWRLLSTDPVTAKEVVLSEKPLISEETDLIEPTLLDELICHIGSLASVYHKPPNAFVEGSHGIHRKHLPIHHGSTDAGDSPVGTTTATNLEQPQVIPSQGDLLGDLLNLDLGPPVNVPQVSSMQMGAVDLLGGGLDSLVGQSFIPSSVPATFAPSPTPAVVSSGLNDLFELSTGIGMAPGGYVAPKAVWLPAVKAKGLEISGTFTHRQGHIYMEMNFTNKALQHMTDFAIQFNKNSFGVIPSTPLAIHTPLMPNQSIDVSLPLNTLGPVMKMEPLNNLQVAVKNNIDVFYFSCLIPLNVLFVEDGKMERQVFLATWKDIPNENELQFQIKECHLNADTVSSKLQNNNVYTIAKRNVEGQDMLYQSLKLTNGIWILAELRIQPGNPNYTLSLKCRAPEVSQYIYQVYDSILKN
Chain of Beta-adrenergic receptor kinase 1 (Homo sapiens) (P25098 whole entry, looked up): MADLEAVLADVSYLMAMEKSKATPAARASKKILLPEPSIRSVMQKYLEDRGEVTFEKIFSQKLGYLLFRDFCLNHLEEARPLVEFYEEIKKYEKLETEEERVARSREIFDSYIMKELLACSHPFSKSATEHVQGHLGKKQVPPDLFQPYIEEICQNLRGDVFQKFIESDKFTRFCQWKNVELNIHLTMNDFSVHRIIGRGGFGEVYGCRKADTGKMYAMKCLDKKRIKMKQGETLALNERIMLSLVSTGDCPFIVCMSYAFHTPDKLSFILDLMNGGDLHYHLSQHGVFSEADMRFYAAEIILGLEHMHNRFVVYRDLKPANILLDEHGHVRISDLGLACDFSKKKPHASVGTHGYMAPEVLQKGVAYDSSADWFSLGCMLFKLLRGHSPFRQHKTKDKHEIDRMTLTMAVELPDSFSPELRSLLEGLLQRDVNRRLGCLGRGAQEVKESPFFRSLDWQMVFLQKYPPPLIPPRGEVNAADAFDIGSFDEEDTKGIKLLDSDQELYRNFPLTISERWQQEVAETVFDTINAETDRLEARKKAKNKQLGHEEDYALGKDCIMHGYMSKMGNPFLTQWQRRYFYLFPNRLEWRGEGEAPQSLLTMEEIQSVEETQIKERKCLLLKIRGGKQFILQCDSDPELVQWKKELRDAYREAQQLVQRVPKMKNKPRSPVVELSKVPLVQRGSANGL

For the compound `O=C(/C=C/c1ccco1)Nc1ccccc1C(=O)O`, the percent of DMSO control GFP in assay [1] is 98.1% (inactive). The values for the GFP response vs DMSO in [2] and in [4] were 105% (inactive) and 94.8% (inactive), respectively. Besides, the percent response of DMSO control in assay [3] was 107% (inactive). For the same compound, the GFP response, % of DMSO in [5] is 109% (inactive). The same compound returned a double positive events in assay [6] of 65.9%. In assay [6], the vesicle binding response is 205% (inactive). The inhibition in assay [7] was -31.9% (inactive); in assay [11], -15.5% (inactive); in assay [15], -11% (inactive). Besides, the superoxide response (% of plate) in [8] was 124% (inactive). The aptamer binding inhibition in assay [9] is 11% (inactive). Besides, the figures for the response in assay [10] and in assay [12] were 5.64% (inactive) and 3.27% (inactive), respectively. Moreover, the binding (% of control) in assay [13] was 105% (inactive). The efflux inhibition (fraction of control) in assay [14] was -0.3 (inactive). Besides, in assay [16], the differentiation response was 23.2% (inactive).

On to `CC12CC(c3ccccc3O1)C(C(=O)N1CCOCC1)C(=O)N2` (stereo not drawn), for which the percent of DMSO control GFP in assay [1] is 100% (inactive). Also, the figures for the GFP response vs DMSO in assay [2] and in assay [4] were 103% (inactive) and 85.2% (inactive), respectively. The percent response of DMSO control in assay [3] was 101% (inactive). In addition, in assay [5], the GFP response, % of DMSO is 101% (inactive). Further, the double positive events in assay [6] is 60.3%. For the same compound, the vesicle binding response in assay [6] is 53.4% (inactive). Further, the inhibition in assay [7] is 2.55% (inactive); in [11], -22.1% (inactive); in assay [15], 8% (inactive). In [8], the superoxide response (% of plate) is 107% (inactive). Further, in [9], the aptamer binding inhibition was 6% (inactive). The values for the response in assay [10] and in assay [12] were 6.73% (inactive) and 0.44% (inactive), respectively. Further, the binding (% of control) in assay [13] was 103% (inactive). The efflux inhibition (fraction of control) in assay [14] is -0.34 (inactive). Also, the differentiation response in assay [16] was -1.88% (inactive).

Turning to `CC/C(=C(\c1ccc(O)cc1)c1ccc(OCCN(C)C)cc1)c1ccccc1`, in assay [1], the percent of DMSO control GFP is 107% (inactive). The values for the GFP response vs DMSO in assay [2] and in assay [4] were 108% (inactive) and 99.1% (inactive), respectively. Further, the percent response of DMSO control in assay [3] was 109% (inactive). Further, in assay [5], the GFP response, % of DMSO was 114% (inactive). This compound yielded a double positive events in assay [6] of 62.9%. Further, the vesicle binding response in assay [6] is 157% (inactive). In addition, the inhibition is 15% (inactive) in [7], 42.2% (inactive) in [11] and 21% (inactive) in [15]. In assay [8], the superoxide response (% of plate) was 97.5% (inactive). The aptamer binding inhibition in [9] was -6% (inactive). Further, the response in assay [10] was 38.5% (inactive); in assay [12], -1.39% (inactive). In addition, the binding (% of control) in assay [13] is 112% (inactive). Moreover, in assay [14], the efflux inhibition (fraction of control) is 0.29 (inactive). Also, in assay [16], the differentiation response is -3.11% (inactive).

As for `CC(C)=CCC/C(C)=C/CC/C(C)=C/CC/C(C)=C/CC1=C(C)C(=O)c2ccccc2C1=O`, the percent of DMSO control GFP in assay [1] is 98.2% (inactive). Moreover, the GFP response vs DMSO in assay [2] is 105% (inactive); in [4], 121% (inactive). Also, the percent response of DMSO control in assay [3] was 101% (inactive). In assay [5], the GFP response, % of DMSO was 116% (inactive). Besides, the double positive events in assay [6] is 58.9%. Moreover, in assay [6], the vesicle binding response is 205% (inactive). Besides, the inhibition was -7.08% (inactive) in [7], -12.1% (inactive) in assay [11] and -4% (inactive) in assay [15]. Further, the superoxide response (% of plate) in [8] was 102% (inactive). Also, in [9], the aptamer binding inhibition was 2% (inactive). Further, the response was -16% (inactive) in assay [10] and -1.04% (inactive) in assay [12]. The binding (% of control) in assay [13] was 99.2% (inactive). Further, in [14], the efflux inhibition (fraction of control) was -0.09 (inactive). Besides, in assay [16], the differentiation response was -6.96% (inactive).

Values taken from PubChem BioAssay.
